Source: PubChem BioAssay (Tox21)
Records with an inconclusive call do not appear. Entries that show only a call come without a potency. Calls of active or inactive are those of the source. Unless noted, calls come from the whole dose curve; as a rule, active = well fitted curve in the direction sought with a large enough effect in the repeat runs; inconclusive = weak or mixed curves; inactive = no such curve, though single readings can be large; an effect the other way counts as inactive or inconclusive.

Assays:
[1] = target: Retinoic acid receptor RXR-alpha (Homo sapiens) (UniProt P19793); experiment: qHTS assay to identify small molecule agonists of the RXR signaling pathway (AID 1159527; calls by dose curve; note: nearly all actives have a fitted effect of over 35% in size; note: potency is the fitted concentration of half-maximal effect)
Sequence of Retinoic acid receptor RXR-alpha (Homo sapiens) (P19793 whole entry, looked up): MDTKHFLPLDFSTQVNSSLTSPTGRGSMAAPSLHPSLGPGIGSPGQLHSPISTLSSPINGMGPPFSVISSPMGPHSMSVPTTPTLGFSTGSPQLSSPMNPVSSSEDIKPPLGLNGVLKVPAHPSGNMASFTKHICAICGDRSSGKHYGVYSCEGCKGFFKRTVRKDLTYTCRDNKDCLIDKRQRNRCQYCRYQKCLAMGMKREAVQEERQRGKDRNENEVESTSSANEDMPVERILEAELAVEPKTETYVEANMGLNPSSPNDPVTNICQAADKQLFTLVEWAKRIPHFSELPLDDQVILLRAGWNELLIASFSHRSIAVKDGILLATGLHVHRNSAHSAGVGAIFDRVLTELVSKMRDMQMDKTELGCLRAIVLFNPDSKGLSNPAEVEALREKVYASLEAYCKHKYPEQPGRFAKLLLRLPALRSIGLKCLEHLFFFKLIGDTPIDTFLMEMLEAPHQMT
In short: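 16 hr incubation of compound-treated RXR-alpha-UAS-bla HEK 293T cells (2% charcoal-stripped FBS, 37 C) preceded a 2 hr room-temperature LiveBLAzer FRET substrate step and blue/green fluorescence measurement.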

[2] = qHTS assay to identify small molecule agonists of the RXR signaling pathway - cell viability counter screen (AID 1159529); note: nearly all actives have a fitted effect of over 50% in size; note: potency is the fitted concentration of half-maximal effect
In short: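 In this parallel viability measure, GeneBLAzer RXR-alpha HEK 293T cells (2% charcoal-stripped FBS) were given a 5 hr preincubation, treated with compounds 16 hr at 37 C, and read by CellTiter-Glo luminescence.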

[3] = qHTS assay to identify small molecule antagonists of the retinoid acid receptor (RAR) signaling pathway - cell viability counter screen (AID 1159551); note: nearly all actives have a fitted effect of over 35% in size
In short: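 ATP-based viability, C3RL4 cells, 6 h at 37 C with 1 uM final retinol co-added after compound; luminescence read 30 min post CellTiter-Glo, RT.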

[4] = qHTS assay to identify small molecule agonists of the retinoic acid receptor (RAR) signaling pathway (AID 1159553); settings: C3RL4 RARE luciferase reporter, agonist, 6 h; activation: at 73.3 µM (top of the series); note: potency is the fitted concentration of half-maximal effect
In short: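 Quantitative high-throughput format: the Tox21 10K library was tested on C3RL4 RARE-luciferase cells for 6 hr at 37 C and 5% CO2, with luminescence measured after a 30 min room-temperature reagent step.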

[5] = qHTS assay to identify small molecule antagonists of the retinoic acid receptor (RAR) signaling pathway (AID 1159552; note: nearly all actives have a fitted effect of over 50% in size)
In short: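 C3RL4 RARE-luc cells, overnight plating; retinol 1 uM final added right after compound; 6 hr 37 C; luciferase read at 30 min RT.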

[6] = qHTS assay to identify small molecule antagonists of the estrogen related receptor (ERR) signaling pathway - cell viability counter screen (AID 1224818);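 note: viability measured after 17.5 h of compound exposure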
In short: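 Quantitative high-throughput viability counter screen in ERR cells. Compounds (DMSO) incubated 17.5 h at 37 C; read-out was CellTiter-Fluor fluorescence.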

[7] = qHTS assay to identify small molecule antagonists of the estrogen related receptor (ERR) signaling pathway (AID 1224819; note: nearly all actives have a fitted effect of over 50% in size)
In short: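 ERR reporter cell line (NTP) plated at 2,000 cells/well, settled 6 h at 37C/5% CO2, then exposed to LOPAC compounds for 18 h at 37C. One-Glo luciferase luminescence read after 30 min at room temperature.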

[8] = test system: estrogen-related receptor alpha (ERRalpha) with PGC-1alpha coactivator, human; experiment: qHTS assay to identify small molecule antagonists of the estrogen related receptor signaling pathway with the pleiotropic PPARgamma coactivator (PGC) (AID 1224821; calls by dose curve;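 note: lower luminescence signal means antagonism of PGC/ERR signalling; nearly all actives have a fitted effect of over 50% in size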)
In short: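 Luminescence from One-Glo luciferase reagent (30 min, room temperature) measured after 18 h compound treatment at 37 °C. Cells carry the PGC/ERR reporter and were seeded 6 h prior to dosing.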

[9] = qHTS assay to identify small molecule antagonists of the estrogen related receptor signaling pathway with the pleiotropic PPARgamma coactivator (PGC) cell viability counter screen (AID 1224822)
In short: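 Cytotoxicity in the PGC/ERR cell line is assessed with CellTiter-Fluor, read as fluorescence intensity 30 min after reagent addition, following 17.5 h compound treatment at 37 C.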

[10] = qHTS assay to identify small molecule agonists of the estrogen related receptor (ERR) signaling pathway (AID 1224820)
In short: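 After 6 h plating (2,000 cells/well) and 18 h compound treatment at 37 C, ERR cells were lysed with One-Glo and luminescence read after 30 min at room temperature.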

NNC(=O)CP(=O)(c1ccccc1)c1ccccc1
Potency [1]: inactive
Potency [2]: inactive
Potency [3]: inactive
Potency [4]: inactive

C1C[C@@H]2[C@H]3CC[C@H](C3)[C@@H]2C1
Potency [1]: inactive
Potency [2]: inactive
Potency [3]: inactive
Potency [4]: inactive

O=C1NC(=O)c2cc([N+](=O)[O-])ccc21
Potency [1]: inactive
Potency [2]: inactive
Potency [3]: inactive
Potency [4]: inactive

O=c1c(O)c(-c2ccc(O)cc2)oc2cc(O)cc(O)c12
Potency [1]: inactive
Potency [2]: inactive
Potency [4]: 18.4 µM (active)

NC(=O)c1ccncc1
Potency [1]: inactive
Potency [2]: inactive
Potency [3]: inactive
Potency [4]: inactive

COc1cc(C(=O)NCCCCCC(=O)O)cc(OC)c1OC
Potency [1]: inactive
Potency [2]: inactive
Potency [3]: inactive
Potency [4]: inactive

CN1C(C(=O)Nc2ccccn2)=C(O)c2sccc2S1(=O)=O
Potency [1]: inactive
Potency [2]: inactive
Potency [3]: inactive
Potency [4]: 29.8 µM (active)

CCCCCC[C@@H](O)C/C=C\CCCCCCCC(=O)OCC(O)CO (stereo partly specified)
Potency [1]: 49 µM (active)
Potency [3]: inactive
Potency [5]: inactive
Potency [4]: inactive

CC(C)(c1ccccc1)c1ccccc1
Potency [1]: inactive
Potency [2]: inactive
Potency [3]: inactive
Potency [5]: inactive
Potency [4]: inactive

C=C(C)CCCC(C)CCO (stereo unspecified)
Potency [1]: inactive
Potency [2]: inactive
Potency [3]: inactive
Potency [4]: inactive

NC1[C@H]2CN(c3nc4c(cc3F)c(=O)c(C(=O)O)cn4-c3ccc(F)cc3F)C[C@@H]12 (stereo partly specified)
Potency [1]: 19 µM (active)
Potency [2]: inactive
Potency [3]: inactive
outcome [6]: inactive
outcome [7]: inactive
outcome [8]: inactive
outcome [9]: inactive

O=C(O)CCCCCCCCCCCBr
Potency [1]: inactive
Potency [3]: inactive
Potency [5]: inactive

Cc1cc2c(OCC(CNC(C)(C)C)OC(=O)c3ccccc3)cccc2[nH]1 (stereo unspecified)
Potency [1]: inactive
Potency [2]: inactive
Potency [3]: inactive
Potency [4]: inactive

c1ccc2c(c1)CCc1ccccc1N2
Potency [1]: inactive
Potency [3]: inactive
Potency [5]: inactive
Potency [4]: inactive

CN1C[C@H](C(=O)N[C@]2(C)O[C@@]3(O)[C@@H]4CCCN4C(=O)[C@H](Cc4ccccc4)N3C2=O)C[C@@H]2c3cccc4[nH]cc(c34)C[C@H]21
Potency [1]: inactive
Potency [3]: inactive
Potency [5]: inactive
Potency [4]: inactive
outcome [10]: inactive

O=C1Cc2cc(Cl)ccc2N1
Potency [1]: inactive
Potency [2]: inactive
Potency [3]: inactive
Potency [4]: inactive

O=C(O)CCC(=O)C(=O)O
Potency [1]: inactive
Potency [2]: inactive
Potency [3]: inactive
Potency [4]: inactive

CCCCCCCCCCC(=O)O
Potency [1]: 49.6 µM (active)
Potency [2]: inactive
Potency [3]: inactive
Potency [4]: inactive

CCCCCCC(C)(C)C(=O)O
Potency [1]: inactive
Potency [2]: inactive
Potency [3]: inactive
Potency [4]: inactive

C[C@H]1C[C@H](O)c2ccsc2S1(=O)=O
Potency [1]: inactive
Potency [2]: inactive
Potency [3]: inactive
Potency [4]: inactive

Clc1cc(Cl)nc(Cl)n1
Potency [1]: inactive
Potency [2]: inactive
Potency [3]: inactive
Potency [4]: inactive

CC(O)c1ccccc1 (stereo unspecified)
Potency [1]: inactive
Potency [2]: inactive
Potency [3]: inactive
Potency [5]: inactive
Potency [4]: inactive

CNC(=O)c1cnn(-c2nc(N)c3ncn([C@@H]4O[C@H](CO)[C@@H](O)[C@H]4O)c3n2)c1
Potency [1]: inactive
Potency [3]: inactive
Potency [5]: inactive
Potency [4]: inactive

O=C=Nc1cccc(C(F)(F)F)c1
Potency [1]: inactive
Potency [3]: inactive

CC(=O)Oc1ccc([N+](=O)[O-])cc1CCl
Potency [1]: inactive
Potency [2]: inactive
Potency [3]: inactive
Potency [4]: 68.6 µM (active)

CC(CCC(=O)O)C(=O)O (stereo unspecified)
Potency [1]: inactive
Potency [2]: inactive
Potency [5]: inactive
Potency [4]: inactive

CO/N=C(/C(=O)N[C@@H]1C(=O)N2C(C(=O)O)=C(COC(N)=O)CS[C@H]12)c1ccco1
Potency [1]: inactive
Potency [2]: inactive
Potency [3]: inactive
Potency [4]: inactive

Oc1cc2c(cc1O)[C@H]1c3ccc(O)c(O)c3OC[C@@]1(O)C2
Potency [1]: inactive
Potency [2]: inactive
Potency [3]: inactive
Potency [4]: 55.1 µM (active)

Cc1ccccc1N=C(N)Nc1ccccc1C
Potency [1]: inactive
Potency [2]: inactive
Potency [3]: inactive
Potency [4]: inactive

C=C1CCC2CC1C2(C)C (stereo unspecified)
Potency [1]: inactive
Potency [2]: inactive
Potency [3]: inactive
Potency [5]: inactive
Potency [4]: inactive

CN1C(=O)N(c2ccccc2Br)Cc2cnc(Nc3ccc4c(c3)OCC(CO)O4)nc21 (stereo unspecified)
Potency [1]: inactive
Potency [2]: 0.245 µM (active)
Potency [4]: inactive

CCOC(=O)c1ccc(O)c(O)c1
Potency [1]: inactive
Potency [2]: inactive
Potency [3]: inactive
Potency [5]: inactive
Potency [4]: inactive

O=C1CCCCCCCCCCOCCCCO1
Potency [1]: inactive
Potency [3]: inactive
Potency [5]: inactive
Potency [4]: inactive

CCCCN1CCCC1C(=O)Nc1c(C)cc(C)cc1C (stereo unspecified)
Potency [1]: inactive
Potency [3]: inactive
Potency [5]: inactive
Potency [4]: inactive

O=C(O)C[C@H](NC(=O)OCc1ccccc1)C(=O)O
Potency [1]: inactive
Potency [2]: inactive
Potency [3]: inactive
Potency [4]: inactive

C=CCc1ccccc1OCC(O)CNC(C)C (stereo unspecified)
Potency [1]: inactive
Potency [2]: inactive
Potency [3]: inactive
outcome [6]: inactive
outcome [9]: inactive

CC(C)Nc1cccnc1N1CCN(C(=O)c2cc3cc(NS(C)(=O)=O)ccc3[nH]2)CC1
Potency [1]: inactive
Potency [2]: inactive
Potency [3]: inactive
Potency [4]: inactive

OC(CCN1CCCC1)(c1ccccc1)C1CCCCC1 (stereo unspecified)
Potency [1]: inactive
Potency [2]: inactive
Potency [3]: inactive
Potency [4]: inactive

O=C=Nc1ccc(Cl)c(Cl)c1
Potency [1]: inactive
Potency [3]: inactive
Potency [5]: inactive
Potency [4]: inactive

CCOC(C)=O
Potency [1]: inactive
Potency [2]: inactive
Potency [3]: inactive
Potency [5]: inactive
Potency [4]: inactive

CCOC(=O)C1=C(C)NC(C)=C(C(=O)OC)C1c1cccc(Cl)c1Cl (stereo unspecified)
Potency [1]: inactive
Potency [3]: inactive
Potency [4]: inactive
outcome [6]: inactive
outcome [10]: inactive
outcome [8]: inactive
